This is part of a sample that, as a whole, favours compounds with a hit. Of some 83,000 tested, about 20% had one in any assay.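 Testing used 96-well plates and a 48-hour single-concentration exposure. Example: -40 means 40% of the starting cells died.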 The source made the active and inactive calls. Rule for the calls: active = growth percent below 10; inactive = the rest.
Columns and labels:
Experiment in all cases: NCI-60 one-dose screen, 48 h (100 = growth as untreated, 0 = no growth, -100 = all killed)
DU-145 prostate = settings: 10 µM unless noted
K-562 leukemia = settings: 10 µM unless noted
MALME-3M melanoma = settings: 10 µM unless noted
MDA-MB-231 breast = settings: 10 µM unless noted
RXF 393 renal = settings: 10 µM unless noted
SF-268 CNS = settings: 10 µM unless noted
SF-539 CNS = settings: 10 µM unless noted
UACC-257 melanoma = settings: 10 µM unless noted
M14 melanoma = settings: 10 µM unless noted
HCT-15 colon = settings: 10 µM unless noted
HT29 colon = settings: 10 µM unless noted
SNB-19 CNS = settings: 10 µM unless noted
U251 CNS = settings: 10 µM unless noted
PC-3 prostate = settings: 10 µM unless noted
SK-MEL-5 melanoma = settings: 10 µM unless noted
UACC-62 melanoma = settings: 10 µM unless noted
LOX IMVI melanoma = settings: 10 µM unless noted
SK-MEL-28 melanoma = settings: 10 µM unless noted
SNB-75 CNS = settings: 10 µM
SF-295 CNS = settings: 10 µM unless noted

Measured: growth

O=C(/C=C/c1c[nH]c2ccccc12)c1ccc(O)c(CN2CCN(c3ccc(F)cc3)CC2)c1
inactive: DU-145 prostate 107% | K-562 leukemia 103% | MALME-3M melanoma 101% | MDA-MB-231 breast 98.7% | RXF 393 renal 108% | SF-268 CNS 94% | SF-539 CNS 98.3% | UACC-257 melanoma 115% | M14 melanoma 99.4% | HCT-15 colon 93.5% | HT29 colon 99% | SNB-19 CNS 94.1% | U251 CNS 93.7% | PC-3 prostate 84.7% | SK-MEL-5 melanoma 100% | UACC-62 melanoma 101% | LOX IMVI melanoma 96.1% | SK-MEL-28 melanoma 107%

COc1cc(-c2nn(-c3cccc(NC(=O)Nc4cc(C(F)(F)F)cc(C(F)(F)F)c4)c3)cc2-c2ccncc2)ccc1Cl
active: DU-145 prostate 3.89% | K-562 leukemia -10.7% | MALME-3M melanoma -10.7% | MDA-MB-231 breast -92% | RXF 393 renal -68.1% | SF-268 CNS -46.3% | SF-539 CNS -53.5% | UACC-257 melanoma -45.1% | M14 melanoma -42.1% | HCT-15 colon 2.59% | HT29 colon -41.2% | SNB-19 CNS 6.55% | U251 CNS -81.7% | PC-3 prostate -55.2% | SK-MEL-5 melanoma -96.1% | UACC-62 melanoma -55.9% | LOX IMVI melanoma -91.3% | SK-MEL-28 melanoma -28.9%

COc1cc(/C=C/C(=O)c2cccc(-n3cc(-c4cc(OC)c(OC)c(OC)c4)[nH]c3=O)c2)cc(OC)c1OC
inactive: DU-145 prostate 12.5% | MALME-3M melanoma 28.9% | MDA-MB-231 breast 35.4% | SF-268 CNS 20.9% | UACC-257 melanoma 37.2% | SNB-75 CNS 44.6% | SNB-19 CNS 56.6% | SK-MEL-5 melanoma 27%
active: K-562 leukemia 0.136% | RXF 393 renal -79.5% | SF-539 CNS -86.1% | M14 melanoma -0.87% | HCT-15 colon -4.5% | U251 CNS -41% | PC-3 prostate 9.89% | UACC-62 melanoma 7.42% | LOX IMVI melanoma -55% | SK-MEL-28 melanoma 4.45%

O=[N+]([O-])c1ccc(OCCCOc2ccccc2)cc1
inactive: DU-145 prostate 108% | K-562 leukemia 99% | MALME-3M melanoma 110% | MDA-MB-231 breast 104% | RXF 393 renal 116% | SF-268 CNS 106% | SF-539 CNS 110% | UACC-257 melanoma 100% | M14 melanoma 114% | HCT-15 colon 99.4% | SNB-75 CNS 97.2% | SNB-19 CNS 105% | U251 CNS 90.7% | PC-3 prostate 94.3% | SK-MEL-5 melanoma 105% | UACC-62 melanoma 93.7% | LOX IMVI melanoma 97.6% | SK-MEL-28 melanoma 103%

Cc1cc(C(C)(C)C)ccc1S
inactive: DU-145 prostate 116% | K-562 leukemia 99.8% | MALME-3M melanoma 113% | MDA-MB-231 breast 115% | RXF 393 renal 103% | SF-268 CNS 102% | SF-295 CNS 102% | UACC-257 melanoma 108% | M14 melanoma 112% | HT29 colon 97.5% | SNB-75 CNS 91.4% | SNB-19 CNS 105% | U251 CNS 109% | PC-3 prostate 85.6% | SK-MEL-5 melanoma 111% | UACC-62 melanoma 98.6% | LOX IMVI melanoma 103% | SK-MEL-28 melanoma 104%

Cc1ccc(S(=O)(=O)NCCNc2nccc(-c3c(-c4ccc(O)cc4)nc4sccn34)n2)cc1
inactive: DU-145 prostate 102% | K-562 leukemia 81.7% | MALME-3M melanoma 95.6% | MDA-MB-231 breast 97.7% | RXF 393 renal 92.2% | SF-268 CNS 95.6% | SF-539 CNS 107% | UACC-257 melanoma 108% | M14 melanoma 93.3% | HCT-15 colon 99.1% | HT29 colon 78.9% | SNB-19 CNS 113% | U251 CNS 104% | PC-3 prostate 86.5% | SK-MEL-5 melanoma 94.5% | UACC-62 melanoma 91.4% | LOX IMVI melanoma 95.7% | SK-MEL-28 melanoma 114%

COc1cc(-c2nn(-c3cccc(NC(=O)c4cccc(C(F)(F)F)c4)c3)cc2-c2ccncc2)ccc1Cl
active: DU-145 prostate 2.16% | K-562 leukemia 6.11% | MDA-MB-231 breast 4.67% | RXF 393 renal -42.8% | SF-539 CNS -48.8% | HT29 colon -12.1% | PC-3 prostate 4.39% | SK-MEL-5 melanoma -33%
inactive: MALME-3M melanoma 10.1% | SF-268 CNS 30.5% | UACC-257 melanoma 34.5% | M14 melanoma 12.3% | HCT-15 colon 12.8% | SNB-19 CNS 47.3% | U251 CNS 13.1% | UACC-62 melanoma 27.2% | LOX IMVI melanoma 11.4% | SK-MEL-28 melanoma 32.5%

COc1cc(C2CC(c3ccc4c(c3)OCO4)=NN2C=O)cc(OC)c1OC (stereo not given)
inactive: DU-145 prostate 31.7% | K-562 leukemia 17.6% | MDA-MB-231 breast 68% | RXF 393 renal 45.7% | SF-268 CNS 44.8% | UACC-257 melanoma 65.3% | M14 melanoma 26.7% | HCT-15 colon 33.5% | SNB-19 CNS 42.8% | U251 CNS 32% | PC-3 prostate 47.9% | SK-MEL-5 melanoma 17.2% | UACC-62 melanoma 40.9% | LOX IMVI melanoma 34.5% | SK-MEL-28 melanoma 50.6%
active: MALME-3M melanoma -3.87% | SF-295 CNS -1.84% | SNB-75 CNS -13.5%

O=C(Nc1cccc(-n2cc(-c3ccncc3)c(-c3ccc(Cl)c(O)c3)n2)c1)Nc1ccc(Cl)c(C(F)(F)F)c1
active: DU-145 prostate -17% | K-562 leukemia -20.8% | MALME-3M melanoma -16.6% | MDA-MB-231 breast -36.4% | RXF 393 renal -76% | SF-268 CNS -34.5% | SF-539 CNS -26.1% | UACC-257 melanoma -54% | M14 melanoma -25.5% | HCT-15 colon 1.04% | HT29 colon -6.5% | SNB-19 CNS -28.8% | U251 CNS -70.4% | PC-3 prostate -10.4% | SK-MEL-5 melanoma -100% | UACC-62 melanoma -55.1% | LOX IMVI melanoma -75.8% | SK-MEL-28 melanoma -31.5%

Cc1cc(C)n(-c2nnc3n2N=C(c2ccc(-c4ccccc4)cc2)CS3)n1
active: K-562 leukemia 6.94% | RXF 393 renal 5.5% | HT29 colon 6.89%
inactive: DU-145 prostate 66.2% | MALME-3M melanoma 43.5% | MDA-MB-231 breast 51.1% | SF-268 CNS 56.7% | SF-539 CNS 38.7% | UACC-257 melanoma 53.7% | M14 melanoma 30% | HCT-15 colon 36% | SNB-19 CNS 66.9% | U251 CNS 37.3% | PC-3 prostate 36.4% | SK-MEL-5 melanoma 28.2% | UACC-62 melanoma 40.5% | LOX IMVI melanoma 35.2% | SK-MEL-28 melanoma 52.7%

COc1ccc(C2C=C(c3ccc(N)cc3)N=C3SC=CN32)cc1OC (stereo not given)
inactive: DU-145 prostate 107% | K-562 leukemia 97.5% | MALME-3M melanoma 92.8% | MDA-MB-231 breast 123% | RXF 393 renal 110% | SF-268 CNS 104% | SF-539 CNS 99.9% | UACC-257 melanoma 103% | M14 melanoma 106% | HCT-15 colon 101% | HT29 colon 103% | SNB-19 CNS 102% | U251 CNS 98.5% | PC-3 prostate 91.4% | SK-MEL-5 melanoma 103% | UACC-62 melanoma 112% | LOX IMVI melanoma 105% | SK-MEL-28 melanoma 113%

COc1ccc(NC(=O)CSc2nc(-c3ccc(OC)c(OC)c3)cc(-c3cc(OC)c(OC)c(OC)c3)n2)cc1
inactive: DU-145 prostate 112% | K-562 leukemia 95.7% | MALME-3M melanoma 128% | MDA-MB-231 breast 91.9% | RXF 393 renal 101% | SF-268 CNS 102% | SF-295 CNS 126% | UACC-257 melanoma 111% | M14 melanoma 102% | HCT-15 colon 100% | SNB-75 CNS 76% | SNB-19 CNS 91.3% | U251 CNS 105% | PC-3 prostate 88.6% | SK-MEL-5 melanoma 88.7% | UACC-62 melanoma 92.2% | LOX IMVI melanoma 97.1% | SK-MEL-28 melanoma 108%

Fc1ccc(CNCCNc2ncnc3c2cnn3-c2ccccc2)cc1
inactive: DU-145 prostate 114% | K-562 leukemia 83.3% | MALME-3M melanoma 92.4% | MDA-MB-231 breast 79% | RXF 393 renal 74.6% | SF-268 CNS 92.3% | SF-539 CNS 100% | UACC-257 melanoma 85.6% | M14 melanoma 103% | HCT-15 colon 92.4% | HT29 colon 93.1% | SNB-19 CNS 94.1% | U251 CNS 84% | PC-3 prostate 86.6% | SK-MEL-5 melanoma 87.4% | UACC-62 melanoma 101% | LOX IMVI melanoma 89.4% | SK-MEL-28 melanoma 110%

O=S(=O)(NCCNc1nccc(-c2c(-c3ccc(O)cc3)nc3sccn23)n1)c1cccc2ccccc12
inactive: DU-145 prostate 115% | K-562 leukemia 91.4% | MALME-3M melanoma 100% | MDA-MB-231 breast 110% | RXF 393 renal 104% | SF-268 CNS 99% | SF-539 CNS 100% | UACC-257 melanoma 94.4% | M14 melanoma 105% | HCT-15 colon 100% | HT29 colon 102% | SNB-19 CNS 99.7% | U251 CNS 95.3% | PC-3 prostate 97.5% | SK-MEL-5 melanoma 102% | UACC-62 melanoma 106% | LOX IMVI melanoma 101% | SK-MEL-28 melanoma 111%

CN(C)CCCN(c1nc(C(Cl)(Cl)Cl)ns1)c1nc(C(Cl)(Cl)Cl)ns1
active: K-562 leukemia 0.874% | M14 melanoma -19% | HT29 colon 0.235% | UACC-62 melanoma 1.86% | LOX IMVI melanoma -31.4%
inactive: DU-145 prostate 75% | MALME-3M melanoma 44.8% | MDA-MB-231 breast 39.4% | RXF 393 renal 36.8% | SF-268 CNS 34.3% | SF-539 CNS 73.2% | UACC-257 melanoma 19.8% | HCT-15 colon 41.2% | SNB-19 CNS 64.2% | U251 CNS 27.4% | PC-3 prostate 22.2% | SK-MEL-28 melanoma 51.9%

COc1ccc(OC)c(C2OC(c3ccc4ccccc4c3O)=NN2C(C)=O)c1 (stereo not given)
inactive: DU-145 prostate 77.8% | K-562 leukemia 31.3% | MALME-3M melanoma 43.8% | MDA-MB-231 breast 91.1% | RXF 393 renal 53.1% | SF-268 CNS 80.3% | SF-539 CNS 65.5% | UACC-257 melanoma 57.6% | M14 melanoma 54.6% | HCT-15 colon 62% | HT29 colon 61.1% | SNB-19 CNS 81.1% | U251 CNS 83.3% | PC-3 prostate 59.3% | SK-MEL-5 melanoma 58.4% | UACC-62 melanoma 69.1% | LOX IMVI melanoma 63.9% | SK-MEL-28 melanoma 78.6%

NNc1cccc(/C=C/c2ccccc2)cc1=O
inactive: DU-145 prostate 68.2% | K-562 leukemia 45.5% | MALME-3M melanoma 103% | MDA-MB-231 breast 58.1% | RXF 393 renal 91.9% | SF-268 CNS 57.6% | SF-539 CNS 62.4% | UACC-257 melanoma 95.3% | M14 melanoma 61.4% | HCT-15 colon 33% | SNB-75 CNS 81.3% | SNB-19 CNS 67.7% | U251 CNS 48.5% | PC-3 prostate 61.3% | SK-MEL-5 melanoma 62.6% | UACC-62 melanoma 54.5% | LOX IMVI melanoma 33.4% | SK-MEL-28 melanoma 81.9%

Reference: PubChem BioAssay (NCI)
